# Results taken from publication PMC8384837, “Expanding the binding specificity for RNA recognition by a PUF domain”.
# Tests used:
# Test in all cases: yeast three-hybrid, YBZ-1, SC-Leu-His + 0.5 mM 3-AT, 4 days
# Details in all cases: tags: N-Gal4 AD-HA kept; label: inside an RPR1-promoter hybrid RNA with tandem MS2 sites; ssRNA
# PUM1 PUF domain R7-SRP = PUM1 PUF domain R7-SRP (Homo sapiens, UniProt Q14671 828-1176, N1080R;E1083P)
# In short: (§1)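 The interaction score is the log change in how often each variant appears, from input to selection. Frequencies came from PCR-amplified, Illumina-sequenced repeat regions of Pumilio-1 PUF domain libraries grown in strain YBZ-1 (LexA–MS2 coat fusion, HIS3 reporter) alongside matching RNA elements. Input plates were SC-Leu and selection plates were SC-Leu-His + 0.5 mM 3-AT, each for four days, and the log2 calculation used a pseudocount of 1 where a variant was absent.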
# PUM1 PUF domain R5-RHD = PUM1 PUF domain R5-RHD (Homo sapiens, UniProt Q14671 828-1176, C1007R;R1008H;Q1011D)
# In short: as §1
# PUM1 PUF domain R8-PYA = PUM1 PUF domain R8-PYA (Homo sapiens, UniProt Q14671 828-1176, N1122P;Q1126A)
# In short: as §1
# PUM1 PUF domain R4-RHS = PUM1 PUF domain R4-RHS (Homo sapiens, UniProt Q14671 828-1176, N971R;Q975S)
# In short: as §1
# PUM1 PUF domain R3-IYG = PUM1 PUF domain R3-IYG (Homo sapiens, UniProt Q14671 828-1176, C935I;R936Y;Q939G)
# In short: as §1
# PUM1 PUF domain R6-TFC = target: T1, PUM1 PUF domain R6-TFC (Homo sapiens, UniProt Q14671 828-1176, N1043T;Y1044F;Q1047C)
# T1 sequence: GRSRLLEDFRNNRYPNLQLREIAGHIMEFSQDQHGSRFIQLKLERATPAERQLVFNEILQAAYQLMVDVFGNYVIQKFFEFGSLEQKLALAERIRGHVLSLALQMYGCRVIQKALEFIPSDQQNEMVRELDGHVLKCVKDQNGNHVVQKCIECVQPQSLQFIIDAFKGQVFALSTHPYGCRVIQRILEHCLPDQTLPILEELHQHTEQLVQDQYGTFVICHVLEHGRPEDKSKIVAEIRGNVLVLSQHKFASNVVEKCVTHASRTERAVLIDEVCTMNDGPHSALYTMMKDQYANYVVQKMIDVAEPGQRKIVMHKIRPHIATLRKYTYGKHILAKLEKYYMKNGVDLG
# In short: as §1
# PUM1 PUF domain R1-TIE = PUM1 PUF domain R1-TIE (Homo sapiens, UniProt Q14671 828-1176, S863T;R864I;Q867E)
# In short: as §1
# PUM1 PUF domain R8-FHR = PUM1 PUF domain R8-FHR (Homo sapiens, UniProt Q14671 828-1176, N1122F;Y1123H;Q1126R)
# In short: as §1
sequence,measurement,setting,value
GGCUAGAACUAGUGGAUCCCCCGGCGCCCGGCGGCUCGAGCCCGGGUAAGUUUAAAUAGUCUGCAUGCCGCCGGGCGCCAUGCCUGCAGGUCGACUCUAGAAAACAUG,binding signal,PUM1 PUF domain R7-SRP,3.52 log2 enrichment (interaction score)
GGCUAGAACUAGUGGAUCCCCCGGCGCCCGGCGGCUCGAGCCCGGGUAAGUGUGAAUAGUCUGCAUGCCGCCGGGCGCCAUGCCUGCAGGUCGACUCUAGAAAACAUG,binding signal,PUM1 PUF domain R5-RHD,5.63 log2 enrichment (interaction score)
GGCUAGAACUAGUGGAUCCCCCGGCGCCCGGCGGCUCGAGCCCGGGUAAGUGUAAAUAGUCUGCAUGCCGCCGGGCGCCAUGCCUGCAGGUCGACUCUAGAAAACAUG,binding signal,PUM1 PUF domain R8-PYA,2.27 log2 enrichment (interaction score)
same,binding signal,PUM1 PUF domain R4-RHS,2.87 log2 enrichment (interaction score)
same,binding signal,PUM1 PUF domain R3-IYG,4.83 log2 enrichment (interaction score)
GGCUAGAACUAGUGGAUCCCCCGGCGCCCGGCGGCUCGAGCCCGGGUAAGUGAAAAUAGUCUGCAUGCCGCCGGGCGCCAUGCCUGCAGGUCGACUCUAGAAAACAUG,binding signal,PUM1 PUF domain R6-TFC,5.07 log2 enrichment (interaction score)
GGCUAGAACUAGUGGAUCCCCCGGCGCCCGGCGGCUCGAGCCCGGGUAAGUGUACAUAGUCUGCAUGCCGCCGGGCGCCAUGCCUGCAGGUCGACUCUAGAAAACAUG,binding signal,PUM1 PUF domain R4-RHS,2.12 log2 enrichment (interaction score)
GGCUAGAACUAGUGGAUCCCCCGGCGCCCGGCGGCUCGAGCCCGGGUAAGUGUAAAUUGUCUGCAUGCCGCCGGGCGCCAUGCCUGCAGGUCGACUCUAGAAAACAUG,binding signal,PUM1 PUF domain R1-TIE,4.28 log2 enrichment (interaction score)
GGCUAGAACUAGUGGAUCCCCCGGCGCCCGGCGGCUCGAGCCCGGGUAAGUGUAACUAGUCUGCAUGCCGCCGGGCGCCAUGCCUGCAGGUCGACUCUAGAAAACAUG,binding signal,PUM1 PUF domain R3-IYG,0.48 log2 enrichment (interaction score)
GGCUAGAACUAGUGGAUCCCCCGGCGCCCGGCGGCUCGAGCCCGGGUAAGCGUAAAUAGUCUGCAUGCCGCCGGGCGCCAUGCCUGCAGGUCGACUCUAGAAAACAUG,binding signal,PUM1 PUF domain R8-FHR,3.71 log2 enrichment (interaction score)
